PubChem BioAssay
The source made the active and inactive calls. Unless noted, no rule for the calls is given here.

Tests used:
[1] = compounds altering circadian rhythm period length – cell-based, LOPAC library, luminescence reporter (AID 2774); conditions: circadian reporter cells, at 7 µM, actives lie on both sides;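 also: values are relative to mean of DMSO wells on each plate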
[2] = test system: Hepatitis C virus NS3 helicase; assay: blockers of NS3h binding to ssDNA – biochemical, fluorescence polarization, LOPAC1280 library, primary screen (AID 687035; in the data active = inhibition above about 37%); conditions: Purified HCV NS3 helicase, Cy5-dT15 ssDNA binding fluorescence polarization; stronger effect = higher value; concentration not given here
[3] = compounds altering Cy5-DNA-NS3h complex signal – biochemical, LOPAC1280, artefact control for HCV NS3 helicase inhibitor project (AID 687037); conditions: Cy5-DNA-NS3h complex fluorescence interference counterscreen
[4] = viability loss with induced miR-34 in A549 – imaging, A549 dox-inducible miR-34, nuclei and caspase counts, primary screen (AID 1347080;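 active = compounds whose cell count with miR-34 switched on is under 0.7 times the count with it off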); conditions: A549 miR-34 inducible, Hoechst nuclei count, 48 h
[5] = blockers of cellular phospholipid synthesis – cell-based, LOPAC library, screen 4, primary screen (AID 1347384); conditions: animal cells, phospholipid biosynthesis inhibition screen; at 10 µM
[6] = galactose survival enhancers in mitochondrial complex I cybrids – cell-based, galactose medium, ATP luminescence, primary screen (AID 1645843;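 active = z-score of at least 1.8 in each of two replicates, scored against plate mean and spread of sample wells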;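 also: positive z means more ATP and so rescue of galactose-driven cybrid death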); conditions: complex I mutant cybrid cells, 72 h, stronger effect = higher value
[7] = stronger effect = lower value, cell number ratio, induced over uninduced
[8] = measured here: relative caspase fold change +Dox/-Dox
[9] = measured here: total cells with miR-34 induction, stronger effect = lower value
[10] = measured here: total cells without miR-34 induction

Compound	period change [1]	inhibition [2]	fluorescence ratio (interference) [3]	fold change [4, 7]	fold change [4, 8]	cell count [4, 9]	cell count [4, 10]	outcome [5]	z-score [6]
CCCCCCCCCC[Si](C)(C)CCC(=O)NC(Cc1ccc(C)cc1)c1ccccc1 (stereo not drawn)	0.12 h (inactive)	-1% (inactive)	1 (inactive)	1.02 (inactive)	2.15	10100	9990	inactive	-0.33 (inactive)
CC(=O)N[C@H](C(=O)O)C(C)(C)SN=O	0.185 h (inactive)	-4% (inactive)	1 (inactive)	1.07 (inactive)	1.19	11100	10400	inactive	-0.22 (inactive)
Nc1ccc(CCNc2ncnc3c2ncn3C2OC(CO)C(O)C2O)cc1 (stereo not drawn)	0.215 h (inactive)	-1% (inactive)	1 (inactive)	1.01 (inactive)	1.75	10600	10500	inactive	0.795 (inactive)
O=C(O)c1cc(=O)cc(C(=O)O)[nH]1	-0.025 h (inactive)	0% (inactive)	1 (inactive)	0.984 (inactive)	1.62	10200	10300	inactive	0.285 (inactive)
C=C[C@H]1CN2CCC1C[C@H]2[C@H](O)c1ccnc2ccc(OC)cc12 (stereo partly drawn)	-0.145 h (inactive)	-2% (inactive)	1 (inactive)	1.04 (inactive)	1.02	8290	8000	inactive	-1.04 (inactive)
CCCn1c(=O)c2c(ncn2C)n(CCC)c1=O	-0.02 h (inactive)	-3% (inactive)	1.1 (inactive)	1 (inactive)	1.17	10000	9990	inactive	0.46 (inactive)
C[N+](C)(C)CC=O	-0.2 h (inactive)	-5% (inactive)	0.9 (inactive)	1 (inactive)	1.36	10200	10200	inactive	0.245 (inactive)
OCC1NCC(O)C(O)C1O (stereo not drawn)	0.035 h (inactive)	-2% (inactive)	1 (inactive)	0.93 (inactive)	1.34	9950	10700	inactive	-0.145 (inactive)
CCCn1c(=O)[nH]c(=O)c2[nH]cnc21	0.09 h (inactive)	-1% (inactive)	1 (inactive)	0.996 (inactive)	1.45	9630	9670	inactive	0.47 (inactive)
Nc1ncnc2c1ncn2C1CCCC1	0.035 h (inactive)	-6% (inactive)	0.9 (inactive)	1.02 (inactive)	2.13	10400	10200	inactive	-0.07 (inactive)
O=[N+]([O-])c1ccc(CSc2ncnc3c2ncn3[C@@H]2O[C@H](CO)[C@H](O)C2O)cc1 (stereo partly drawn)	-0.085 h (inactive)	-4% (inactive)	0.9 (inactive)	1.12 (inactive)	0.942	10500	9340	inactive	1.67 (inactive)
CC(C)C[C@H](NC(=O)C1OC1C(=O)O)C(=O)NCCCCN=C(N)N (stereo partly drawn)	-0.035 h (inactive)	0% (inactive)	1 (inactive)	0.999 (inactive)	1.62	9550	9560	inactive	0.15 (inactive)
Cc1cccc(C2CN(C)CCc3c2cc(O)c(O)c3Cl)c1 (stereo not drawn)	0.11 h (inactive)	-4% (inactive)	1 (inactive)	0.998 (inactive)	1.65	6330	6340	inactive	-1.29 (inactive)
N[C@@H](CCCC(=O)O)C(=O)O	0.11 h (inactive)	-1% (inactive)	0.9 (inactive)	1.05 (inactive)	0.58	10400	9930	inactive	0.595 (inactive)
Nc1ncnc2c1nc(Sc1ccc(Cl)cc1)n2C1OC2COP(=O)(O)O[C@@H]2[C@@H]1O (stereo partly drawn)	-0.015 h (inactive)	-8% (inactive)	0.9 (inactive)	1.01 (inactive)	1.25	10500	10500	inactive	1.15 (inactive)
C=CCN1CCc2c(cc(O)c(O)c2Br)[C@@H](c2ccccc2)C1	0.175 h (inactive)	-2% (inactive)	1 (inactive)	1.09 (inactive)	2.06	5920	5430	inactive	-1.42 (inactive)
COc1cc(CC(=O)O)ccc1O	0.03 h (inactive)	1% (inactive)	1 (inactive)	1.05 (inactive)	0.734	10100	9570	inactive	0.08 (inactive)
CN1CCCC1CCOC(C)(c1ccccc1)c1ccc(Cl)cc1 (stereo not drawn)	0.12 h (inactive)	-3% (inactive)	1 (inactive)	1.24 (inactive)	1.31	4130	3330	inactive	-1.51 (inactive)
Nn1nnc2ccccc21	-0.155 h (inactive)	-1% (inactive)	1 (inactive)	1.06 (inactive)	1.77	10600	9990	inactive	0.305 (inactive)

Compound	period change [1]	inhibition [2]	fluorescence ratio (interference) [3]	fold change [4, 7]	fold change [4, 8]	cell count [4, 9]	cell count [4, 10]	outcome [5]	z-score [6]
CCCCCCCCCC(=O)NC(CN1CCOCC1)[C@H](O)c1ccccc1 (stereo partly drawn)	0.05 h (inactive)	2% (inactive)	1 (inactive)	0.995 (inactive)	1.18	7040	7080	inactive	-1.16 (inactive)
CC1(C)CCC(NC(=O)[C@@H](N)CCC(=O)O)CC1	-0.095 h (inactive)	-6% (inactive)	1 (inactive)	1.1 (inactive)	1.15	11000	9970	inactive	0.125 (inactive)
Cn1ccnc1	0.39 h (inactive)	-2% (inactive)	0.9 (inactive)	1.1 (inactive)	0.769	11100	10000	inactive	0.675 (inactive)
Cn1cc(C(F)(F)F)nc1-c1ccc(OCC(O)CNCCOc2ccc(O)c(C(N)=O)c2)cc1 (stereo not drawn)	-0.065 h (inactive)	0% (inactive)	1 (inactive)	0.893 (inactive)	1.45	9830	11000	inactive	-0.695 (inactive)
COc1ccccc1N1CCN(CCCNc2c(C)c(=O)n(C)c(=O)n2C)CC1	-0.1 h (inactive)	-5% (inactive)	1 (inactive)	0.886 (inactive)	2.76	8920	10100	inactive	0.025 (inactive)
COC(=O)C(N)Cc1ccc(Cl)cc1 (stereo not drawn)	-0.02 h (inactive)	1% (inactive)	1 (inactive)	0.984 (inactive)	1.85	9580	9740	inactive	0.46 (inactive)
CSc1nc(N)c2ncn([C@@H]3O[C@H](COP(=O)(O)OP(=O)(O)O)[C@H](O)C3O)c2n1 (stereo partly drawn)	-0.26 h (inactive)	33% (inactive)	0.9 (inactive)	1.03 (inactive)	1.82	11000	10800	inactive	0.32 (inactive)
CCC1(O)CC2CN(CCc3c([nH]c4ccccc34)[C@@](C(=O)OC)(c3cc4c(cc3OC)N(C)C3[C@]45CCN4CC=C[C@@](CC)([C@@H](OC(C)=O)[C@]3(O)C(=O)OC)[C@H]45)C2)C1 (stereo partly drawn)	0.43 h (inactive)	-2% (inactive)	1 (inactive)	1.18 (inactive)	0.644	1680	1430	inactive	-1.17 (inactive)
NC1C=CC=C(C(=O)O)C1 (stereo not drawn)	0.115 h (inactive)	0% (inactive)	1 (inactive)	1.08 (inactive)	2.16	9940	9200	inactive	0.355 (inactive)
O=C(c1ccc2c(c1)OCCO2)N1CCCCC1	-0.22 h (inactive)	-1% (inactive)	1 (inactive)	1.07 (inactive)	1.38	9110	8530	inactive	0.315 (inactive)
O=Nc1ccc2oc(=O)ccc2c1	-0.05 h (inactive)	-2% (inactive)	1 (inactive)	1.06 (inactive)	0.992	10200	9600	inactive	-1.25 (inactive)
Nc1nc2[nH]c(=O)cnc2c(=O)[nH]1	0 h (inactive)	-5% (inactive)	1 (inactive)	1.09 (inactive)	0.997	10400	9560	inactive	0.655 (inactive)
CNC(=O)[C@H]1O[C@@H](n2cnc3c(NCc4ccc(N)cc4)ncnc32)C(O)[C@H]1O (stereo partly drawn)	-0.095 h (inactive)	-2% (inactive)	1 (inactive)	1 (inactive)	1.7	9670	9680	inactive	0.09 (inactive)
NC(=O)C1=CN(C2OC(COP(=O)(O)OP(=O)(O)OC[C@H]3O[C@@H](n4cnc5c(N)ncnc54)C(OP(=O)(O)O)[C@H]3O)C(O)C2O)C=CC1 (stereo partly drawn)	-0.03 h (inactive)	-4% (inactive)	1 (inactive)	1.07 (inactive)	1.18	9810	9130	inactive	1.12 (inactive)
CCN(c1nc(N)c(C(=O)N=C(N)N)nc1Cl)C(C)C	-0.06 h (inactive)	-2% (inactive)	1 (inactive)	1.19 (inactive)	1.19	5200	4360	inactive	-1.38 (inactive)
N[C@@H](CCC(=O)N[C@H](CSN=O)C(=O)NCC(=O)O)C(=O)O	0.1 h (inactive)	-3% (inactive)	1 (inactive)	1.04 (inactive)	1.18	10800	10400	inactive	0.335 (inactive)
O=c1cc(-c2ccccc2)[nH]c2nc(Cl)ccc12	-0.07 h (inactive)	-3% (inactive)	1 (inactive)	0.977 (inactive)	1.95	3650	3740	inactive	-0.5 (inactive)
CC(C)COC(=O)OCN1C(=O)CN(CCN2CC(=O)N(COC(=O)OCC(C)C)C(=O)C2)CC1=O	-0.045 h (inactive)	1% (inactive)	1 (inactive)	0.995 (inactive)	1.59	8180	8220	inactive	0.435 (inactive)
